Our source for the outcome and AC50 values is PubChem BioAssay (EPA / NIEHS).

Records with an inconclusive call do not appear. Calls of active or inactive are those of the source. The calls were made as follows: active = hit-call score of the fitted dose curve at least 0.9, where 1 is the maximum; inconclusive = response in the unintended direction; inactive = score below 0.9.

A word on the AC50: it is the concentration at which the activity in the assay is half-maximal.

Broad substrate specificity ATP-binding cassette transporter ABCG2 (Homo sapiens), sequence (Q9UNQ0 whole entry, looked up): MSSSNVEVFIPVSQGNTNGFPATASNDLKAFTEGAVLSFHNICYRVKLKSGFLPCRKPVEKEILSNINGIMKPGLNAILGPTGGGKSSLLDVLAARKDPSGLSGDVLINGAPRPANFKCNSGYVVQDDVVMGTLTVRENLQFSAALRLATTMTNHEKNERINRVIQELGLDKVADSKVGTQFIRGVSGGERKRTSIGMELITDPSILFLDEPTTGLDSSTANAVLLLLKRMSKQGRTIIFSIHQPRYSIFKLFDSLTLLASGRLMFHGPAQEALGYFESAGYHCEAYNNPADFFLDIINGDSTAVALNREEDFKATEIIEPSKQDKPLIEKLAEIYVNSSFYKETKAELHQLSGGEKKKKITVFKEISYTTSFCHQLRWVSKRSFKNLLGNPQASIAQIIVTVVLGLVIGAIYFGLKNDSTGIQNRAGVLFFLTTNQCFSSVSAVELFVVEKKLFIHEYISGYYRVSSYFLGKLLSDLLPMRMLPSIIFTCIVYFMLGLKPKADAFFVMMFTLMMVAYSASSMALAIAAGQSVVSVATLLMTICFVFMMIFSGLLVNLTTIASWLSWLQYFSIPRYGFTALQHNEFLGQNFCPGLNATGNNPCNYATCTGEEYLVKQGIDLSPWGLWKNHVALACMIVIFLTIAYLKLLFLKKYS

Read-out in this experiment: Broad substrate specificity ATP-binding cassette transporter ABCG2 (Homo sapiens) (UniProt Q9UNQ0)
Put plainly: CLD_ABCG2_48hr: CellzDirect (CLD) Gene Expression Assay for ABC Transporter (ABCG2) at 48 hours (AID 2283704).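 As to AC50: potency for induction of ABCG2 mRNA above the DMSO baseline.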 How it is done: CLD_48hr is a cell-based, multiplexed-readout assay that uses hepatocyte, a human liver primary cell, with measurements taken at 48 hours after chemical dosing in a 96-well plate.CLD_ABCG2_48hr is one of 16 assay component(s) measured or calculated from the CLD_48hr assay. It is designed to make measurements of mRNA induction, a form of inducible reporter, as detected with chemiluminescence signals by Quantitative Nuclease Protection Assay (qNPA) technology.Data from the assay component CLD_ABCG2_48hr was analyzed at the endpoint, CLD_ABCG2_48hr, in the positive analysis fitting direction relative to DMSO as the negative control and baseline of activity. Using a type of inducible reporter, gain-of-signal activity can be used to understand changes in the reporter gene as they relate to the gene ABCG2. Furthermore, this assay endpoint can be referred to as a primary readout. To generalize the intended target to other relatable targets, this assay endpoint is annotated to the transporter intended target family, where subfamily is ABC transporter.
Human hepatocyte cultures were treated daily for two consecutive days with fresh dosing solutions containing appropriate concentrations of the 320 ToxCast chemicals (chemical identities were blinded to CellzDirect and other ToxCast collaborators), vehicle control (0.2% DMSO), and positive control inducers as summarized in Table 1. Due to the large number of treatment groups and chemicals examined, the ToxCast chemicals were divided into two groups (spanning two independent cultures of hepatocytes from separate donor preparations (Hu778: ToxCast plates 1 and 2; Hu776: ToxCast plates 3 and 4). Each preparation of human hepatocyte cultures was treated with respective vehicle control, medium only control, set of six positive controls/reference chemicals for the five hepatic receptor pathways, and a subset of eight of the ToxCast chemicals (indoxacarb, pyrithiobac-sodium, norflurazon, cyhalofop-butyl, methomyl, thiram, acetochlor, and propiconazole). These replicate data, coupled with internal replicates designed within the blinded ToxCast chemical library, provided additional data to evaluate interindividual differences between hepatocyte preparations and their potential impact on chemical profiles.Cell morphology and integrity were evaluated using phase-contrast microscopy as an indicator of hepatocyte cell health (Tyson & Green, 1987). Cultures for each treatment group (i.e., media, vehicle [0.2% DMSO], positive control inducers [multiple concentrations], and the ToxCast chemicals [multiple concentrations]) were observed and cell morphology was assessed relative to vehicle control cultures at each harvest time point (0, 6, 24, or 48 h). […] Images were evaluated at the conclusion of the study to assess changes in cell integrity and account for the effects of chemical exposure on uncharacteristic changes in concentration-dependent gene expression profiles. The results from these determinations of apparent cytotoxicity were annotated (yes/no) alongside the corresponding qNPA data for reference.At the conclusion of each treatment period, hepatocyte cultures (96-well) were washed with 1 volume of HBSS, lysed by addition of 25 ul ArrayPlate lysis buffer (HTG, Tucson, AZ), and 70 ul/well of Denaturation Oil, denatured by incubation at 95C for 10 min, and frozen at approximately -70C until analysis by nuclease protection assay (qNPA) (Roberts et al., 2007). For qNPA analysis, cell lysates were thawed at 50C for approximately 30 min, qNPA probes were added, and samples were incubated at 95C for 10 min to begin the detection process by denaturing the target RNA, dissociating the duplexes and secondary structure hybridization. At the conclusion of the hybridization period, S1 nuclease reagent was added to each sample to digest all nonprotected nucleotides at 50C for 60-90 min. […]
As to `CC(C)(C)[C@@H](O)[C@@H](Cc1ccc(Cl)cc1)n1cncn1`, the compound was classed as inactive.
As to `COC(=O)c1ccc(I)cc1S(=O)(=O)NC(=O)Nc1nc(C)nc(OC)n1`, the compound was called inactive.
With `CCC(O)=C1C(=O)CC(C(=O)O)CC1=O` (centres undefined), the outcome was inactive.
The same measure, in the same setting: next, `CCC(C)OC(=O)N1CCCCC1CCO` (centres undefined): “inactive”; `CC(C)(c1ccc(O)cc1)c1ccc(O)cc1`: “inactive”; `CCCN(CCC)C(=O)SCC`: “inactive”.
`S=C(S)NCCNC(=S)S.[Mn+2].[S-]C([S-])=NCCN=C([S-])[S-].[Zn+2]`: the AC50 was 3.67 µM (active).
The same measure, in the same setting: next, `C=CCOC(Cn1ccnc1)c1ccc(Cl)cc1Cl` (centres undefined): 34.9 µM (active).
`CCOC(=O)COc1cc(-n2ncc(C(F)(F)F)c(C)c2=O)c(F)cc1Cl`: the compound was called inactive.
With `CCOC(=O)C(C)Oc1ccc(Oc2nc3ccc(Cl)cc3o2)cc1` (centres undefined), the call was inactive.
`CCCOC(=O)NCCCN(C)C`: the compound was called inactive.
As for `CCNc1nc(N)nc(Cl)n1`, the call was inactive.
As to `CSC(=O)c1cccc2nnsc12`, the result was inactive.
As for `CC1(C)C(C=C(Cl)Cl)C1C(=O)OCc1cccc(Oc2ccccc2)c1` (centres undefined), the call was inactive.
Take `S=C([S-])NCCNC(=S)[S-].[Mn+2]`: the AC50 was 3.4 µM (active).
On to `C#CCOC(=O)[C@@H](C)Oc1ccc(Oc2ncc(Cl)cc2F)cc1`, for which the compound was called inactive.
In the case of `CCOC(=O)NCCOc1ccc(Oc2ccccc2)cc1`, the outcome was inactive.
Still for that read-out and setting: next, `COc1c(Cl)ccc(Cl)c1C(=O)O`: “inactive”.
On the same count and under the same terms, next, `COC(=O)c1ccccc1C(=O)O`: “inactive”; `Cc1nn(C)c(Oc2ccccc2)c1C=NOCc1ccc(C(=O)OC(C)(C)C)cc1`: “inactive”.
The same measure, in the same setting: next, `N#CSCSc1nc2ccccc2s1`: “inactive”; `CCCCC(CC)CN1C(=O)C2C3C=CC(C3)C2C1=O` (centres undefined): “inactive”.
As to `CCCCCOC(=O)COc1cc(N2C(=O)C3=C(CCCC3)C2=O)c(F)cc1Cl`, the call was inactive.
As to `COCCO`, the outcome was inactive.
